High-throughput results deposited in PubChem BioAssay by several laboratories.
Shown is part of a subset that was picked to be rich in hits.
E coli RNAP – inhibitors of Escherichia coli RNA polymerase; hit rate 0.2% among 62,000; AID 559; E. coli RNA polymerase, fluorescence transcription assay; inhibition, %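 (tested at 10 µM)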; P0A8V2; in the data active = inhibition above about 20%
PLAP activator – activates human placental alkaline phosphatase | P05187 | purified PLAP enzyme, luminescent substrate read-out; active compounds read high | activation fold at 20 µM | hit rate 1.2% among 96,000; in the data active = activation fold above about 2
TNAP act mid DEA – human TNAP activation, intermediate phosphate acceptor; P05186; purified TNAP, CDP-star luminescence, 100 mM DEA, 30 min; active compounds read high; scale: 0 levamisole-inhibited, 1 vehicle-only enzyme; activation factor at 20 µM; 64,000 tested, under 10 active;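 active = activation factor of at least 2 at 20 µM, relative to controls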
Numbers stand for hits.

Results for Cn1c(SCc2nc3ccccc3[nH]2)nnc1-c1cccs1 ?
E coli RNAP: inactive; PLAP activator: inactive; TNAP act mid DEA: inactive

How did Cc1ccc(OCC(=O)NNC(=O)C2CCN(c3nccc(C)n3)CC2)cc1 do in these assays?
PLAP activator: 2.5

Results for CC(C)c1ccc(-c2cc(C(=O)N3N=C(C(F)F)CC3(O)C(F)F)c3ccccc3n2)cc1 (configuration not stated) ?
PLAP activator: 2.1

Results for CCOC(=O)C1=C(CSc2n[nH]c(N)n2)NC(=O)NC1C (configuration not stated) ?
E coli RNAP: inactive; PLAP activator: 2.4; TNAP act mid DEA: inactive

How did COc1ccc(CSC(=N)N)cc1[N+](=O)[O-] do in these assays?
PLAP activator: 2.7

What do the screens show for `COc1ccc(OC)c(NC(=O)CSc2nnc(Cn3nnc4ccccc43)n2C)c1`?
PLAP activator: inactive

What do the screens show for `O=C([C@H](Cc1ccccc1)NS(=O)(=O)c1ccc(Cl)cc1)N1CC[C@@]2(O)CCCC[C@H]2C1`?
PLAP activator: inactive

What do the screens show for `Cc1[nH]c2ccccc2c1C(O)CN1CCN(c2cccc(C(F)(F)F)c2)CC1` (configuration not stated)?
E coli RNAP: inactive; PLAP activator: inactive; TNAP act mid DEA: inactive

What do the screens show for `CCCOc1ccc(C2C(C(=O)OC)=CN(CCOC)C=C2C(=O)OC)cc1`?
E coli RNAP: inactive; PLAP activator: 2.1; TNAP act mid DEA: inactive

How did O=C1Nc2ccc(Br)cc2C1=Nc1ccc(-c2nnc3n2CCCCC3)cc1 do in these assays?
PLAP activator: inactive

How did CCCCOC(=O)c1ccc(NS(=O)(=O)c2cc(-c3nnnn3CC)ccc2OC)cc1 do in these assays?
E coli RNAP: inactive; PLAP activator: 2.2; TNAP act mid DEA: inactive

Results for COCCn1c(C)cc(C(=O)COC(=O)CCc2ccc(S(=O)(=O)N3CCOCC3)cc2)c1C ?
PLAP activator: inactive; TNAP act mid DEA: inactive

How did CCNC(=S)NNC(=O)c1cc(-c2cccc(C)c2)nc2ccccc12 do in these assays?
PLAP activator: inactive

Results for CC(C)(C)/C(O)=C(/C#N)c1nc2ccccc2[nH]1 ?
E coli RNAP: inactive; PLAP activator: inactive; TNAP act mid DEA: inactive

How did COC(=O)/C=C1\S/C(=N/NC(=O)c2ccccc2)NC1=O do in these assays?
PLAP activator: 2.5

Results for O=C(CSc1ncn[nH]1)Nc1ccccc1-c1ccccc1 ?
PLAP activator: inactive

What do the screens show for `NC(=O)C1CCN(Cc2nc3ccccc3c(=O)[nH]2)CC1`?
PLAP activator: inactive

Results for O=C(N/C=N/OCc1ccc(Cl)cc1Cl)NOCc1ncc(C(F)(F)F)cc1Cl ?
PLAP activator: 2

What do the screens show for `Nc1c(C(=O)NCc2ccc(F)cc2)c2nc3ccccc3nc2n1CCCN1CCOCC1`?
PLAP activator: 2

Results for O=C(Nc1ccc(F)cc1)c1ccccc1CC[N+](=O)[O-] ?
PLAP activator: inactive

How did C=CCOc1ccccc1/C=c1\sc2nc(-c3oc4ccccc4c3C)nn2c1=O do in these assays?
E coli RNAP: inactive; TNAP act mid DEA: inactive

How did CN(C)c1ccc(/C=N/c2cc(-c3ccccc3)nn2-c2ccccc2)cc1 do in these assays?
PLAP activator: inactive

What do the screens show for `Cc1csc(NC(=O)CSc2nnc(Cn3c(=O)sc4ccccc43)n2-c2ccccc2)n1`?
E coli RNAP: inactive; PLAP activator: inactive; TNAP act mid DEA: inactive

How did O=C(CCCNS(=O)(=O)c1cccc2nsnc12)NC1CCCCC1 do in these assays?
E coli RNAP: 26; PLAP activator: inactive; TNAP act mid DEA: inactive

How did COc1cccc(NC(=O)CSc2nnc(-c3cccc(OC(C)C)c3)n2N)c1 do in these assays?
E coli RNAP: inactive; PLAP activator: inactive; TNAP act mid DEA: inactive

How did CCCCCn1c(N2CCN(c3cccc(Cl)c3)CC2)nc2c1c(=O)[nH]c(=O)n2C do in these assays?
E coli RNAP: inactive; PLAP activator: 2; TNAP act mid DEA: inactive

What do the screens show for `Cc1ccc(S(=O)(=O)NC2CCCc3ccccc32)cc1C` (configuration not stated)?
PLAP activator: inactive

What do the screens show for `COc1ccc(NC(=O)C2CCN(Cc3cnn(-c4ccccc4)c3-n3cccc3)CC2)cc1OC`?
E coli RNAP: inactive; TNAP act mid DEA: inactive

What do the screens show for `CCOc1cc(C(=S)N2CCCCC2)ccc1OS(=O)(=O)c1ccc(Br)cc1`?
PLAP activator: inactive

Results for O=C(CN(c1ccc(Cl)c(C(F)(F)F)c1)S(=O)(=O)c1ccccc1)N/N=C/c1cccc2c1OCCO2 ?
PLAP activator: inactive

Results for CCCCn1c(CN2CCN(c3cccc(Cl)c3)CC2)nc2c1c(=O)n(C)c(=O)n2C ?
E coli RNAP: inactive; PLAP activator: 2.1; TNAP act mid DEA: inactive

How did CCCNC(=O)CCC(NS(=O)(=O)c1ccc(C)cc1)C(=O)NCCC (configuration not stated) do in these assays?
E coli RNAP: inactive; PLAP activator: inactive; TNAP act mid DEA: inactive

What do the screens show for `CC1CCCCN1c1nnc(NC(=O)c2cc(-c3ccc(Br)cc3)on2)s1` (configuration not stated)?
PLAP activator: inactive

Results for N#CCC(=N)N1CCN(c2ccccc2Cl)CC1 ?
PLAP activator: inactive

What do the screens show for `O=C(Nc1ccccc1Cl)C1CCN(Cc2cnn(-c3ccccc3)c2-n2cccc2)CC1`?
PLAP activator: 2

How did CCc1cccc(NC(=O)CSCc2cc(=O)[nH][nH]2)c1 do in these assays?
PLAP activator: 2.5

Results for COc1ccc(C2c3c(-c4cc(Cl)c(C)cc4O)n[nH]c3C(=O)N2Cc2cccnc2)cc1OC (configuration not stated) ?
E coli RNAP: inactive; PLAP activator: inactive; TNAP act mid DEA: inactive

How did O=C1NCCN1C(=O)C12CC3CC(CC(C3)C1)C2 do in these assays?
E coli RNAP: inactive; PLAP activator: inactive; TNAP act mid DEA: inactive

How did O=C1c2[nH]nc(-c3ccccc3O)c2C(c2cccc(Cl)c2)N1Cc1ccco1 (configuration not stated) do in these assays?
E coli RNAP: inactive; PLAP activator: inactive; TNAP act mid DEA: inactive

How did Cn1c(C(=O)OC(C(=O)NC2CCCCC2)c2ccncc2)cc2sccc21 (configuration not stated) do in these assays?
E coli RNAP: inactive; PLAP activator: inactive; TNAP act mid DEA: inactive

What do the screens show for `Cc1ccc(C(=O)NNC(=O)c2ccc(SCC3CCCO3)c([N+](=O)[O-])c2)cc1` (configuration not stated)?
PLAP activator: inactive

How did CCOC(=O)c1ccc(N2C(=O)c3n[nH]c(C)c3C2c2cccnc2)cc1 (configuration not stated) do in these assays?
E coli RNAP: inactive; PLAP activator: 2.3; TNAP act mid DEA: inactive

How did CC(=O)C1=C(O)C(=O)N(c2nccs2)C1c1ccccc1 (configuration not stated) do in these assays?
PLAP activator: inactive

Results for CCOCCCN(C(=O)Nc1ccc(CC)cc1)C1CCN(C(C)=O)CC1 ?
E coli RNAP: inactive; PLAP activator: inactive; TNAP act mid DEA: inactive

Results for CCn1cc(/C=N/NS(=O)(=O)c2ccc(OC)cc2)c(C)n1 ?
PLAP activator: inactive

Results for Cc1cccc(NC(=S)NNC(=O)c2ccccc2OC(F)F)c1 ?
PLAP activator: inactive

How did COc1ccc(CCN2C(=O)c3[nH]nc(-c4ccccc4O)c3C2c2cccc(O)c2)cc1OC (configuration not stated) do in these assays?
E coli RNAP: inactive; PLAP activator: 2.9; TNAP act mid DEA: inactive

Results for CCCCCC(=O)N/N=C/c1cccs1 ?
PLAP activator: inactive

How did Cc1ccccc1COc1ccc(/C(O)=C2/C(=O)C(=O)N(CCCn3ccnc3)C2c2ccco2)cc1 (configuration not stated) do in these assays?
E coli RNAP: inactive; PLAP activator: 2.6; TNAP act mid DEA: inactive
